Assay outcomes as filed in PubChem BioAssay.
Pf Dd2 growth: qHTS Primary assay for Inhibitors of Plasmodium falciparum Dd2 growth in vitro; P. falciparum Dd2 growth, SYBR Green, 72 h; Potency, µM (highest dose often 28.9 µM), for inactives: at the highest dose activity, negative = inhibition, actives largely listed as inhibitors; 4.3% of 120,000 active; active = well fitted inhibition curve with a large enough effect;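 also: plate controls were DMSO vehicle for no effect and reference drug for full effect; nearly all actives have a fitted effect of over 65% in size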
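Readout: SYBR Green fluorescence, 485 nm excitation, 535 nm emission, after ~16 h lysis at 37C. Before that, Dd2-infected red cells (2.5% hematocrit) grew 72 h with compound, 29 uM top final concentration.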
An asterisk follows results filed as active; i = inactive; [ ] = remark or other dose. This is one part of a sample in which hits are shown more often than they occur. Potency is read from the fitted curve at half-maximal effect.

SMILES | Pf Dd2 growth
COc1ccc(CC(=O)N2CCCN(c3cc(-c4ccc(F)cc4)[nH]n3)CC2)cc1 | i
OC1(CN2CCCN(c3nc4ccccc4s3)CC2)CNCCOC1 (centres undefined) | 8.9µM*
CCc1ccc(C2C(C(=O)Nc3ccccc3OC)=C(C)Nc3nc(SCc4ccccc4)nn32)cc1 (centres undefined) | -9%
COCCN1C(=O)CS(=O)(=O)C12CCN(C(=O)c1ccc(OC)cc1OC)CC2 | -6%
COC(=O)COc1ccc(-c2nnc(Nc3ccc(O)cc3)c3ccccc23)cc1 | i
CN1C(=O)c2ccccc2Sc2ccc(NC(=O)N3CCN(c4cccc(Cl)c4)CC3)cc21 | 13µM*
Cc1cc(=O)n(CC(=O)Nc2ccc(C)c(F)c2)c(N2CCOCC2)n1 | -9%
CC(=O)N1C[C@@H]2CCCN3CCC[C@@H]([C@H]23)[C@H]1CCCC(=O)N(C)Cc1ccc(N2CCOCC2)cc1 | -18%
Cc1cccc(C(=O)Nc2ccc3ncnc(N4CCCCC4)c3c2)c1 | i
CCc1ccc(NC(=O)Cn2nnc(C(=O)NCc3ccc(C)cc3)c2N)cc1 | 11%
Cc1ccc(NC(=O)CC2Nc3ccccc3NC2=O)cc1C (centres undefined) | -6%
O=C(c1ccccn1)N1CCN(C(=O)c2nnn3c2COC(c2ccccc2)C3)CC1 (centres undefined) | i
CC(C)CNC(=O)N1CCC2(CC1)CC(N(C)Cc1ccccc1)CCO2 (centres undefined) | 16%
COc1ccc(S(=O)(=O)N(CC(=O)NCc2ccccc2)c2ccc(C)cc2)cc1OC | 15%
Cc1csc(NC(=O)C2CC(=O)N(c3n[nH]c4cc(Br)ccc34)C2)n1 (centres undefined) | -26%
COCCNC(=O)c1nc2c(o1)CCN(Cc1ccc(OC)cc1)CC2 | -16%[44.1 µM]
Cc1ccc(S(=O)(=O)c2cn(Cc3ccccc3)c3cc(N4CCCC4)c(F)cc3c2=O)cc1C | 10µM*
O=C(NCc1ccc2c(c1)OCO2)c1nc(-c2cc(Cl)cc(Cl)c2)c2ccccn12 | -26%
COc1ccc(-c2cc(N3CCCC(NC(=O)c4cc(Cl)ccc4OC)C3)n[nH]2)cc1 (centres undefined) | -10%
CCC(CC)CN1C[C@]23C=C[C@H](O2)C(C(=O)N2CC(n4nc(C)cc4C)C2)C3C1=O (some centres undefined) | -3%
O=C(c1cn(CCN2CCNCC2)nn1)N1C[C@@H]2CC[C@H](C1)N(CC1CC1)C2 | 20%
Cc1cccc(NC(=O)C(=O)NCC(c2ccc3c(c2)OCO3)N2CCN(C)CC2)c1C (centres undefined) | -23%
COc1ccc(CN2CCCC3(C2)C(=NC2CCCCC2)NC(=O)N3c2cccc(OC)c2)cc1 (centres undefined) | 8.9µM*
O=C(NCCC1=CCCCC1)c1ccc2c(c1)N(Cc1ccccc1F)C(=O)c1ccccc1S2=O (centres undefined) | 13µM*
O=C(Nc1ccccc1Br)c1cc(S(=O)(=O)NC2CCCCC2)ccc1F | i
SMILES | Pf Dd2 growth
COCC(=O)NC1CCC12CCN(C(=O)C(C)C)CC2 (centres undefined) | 0%
COc1ccc(CCn2nc3n(c2=O)CCN(Cc2ccccc2C)C3=O)cc1 | -7%
Cc1cc(Cl)ccc1S(=O)(=O)NCCn1c(C)cnc1C1CCC1 | 6.3µM*
CCN(CC)c1ccc(NC(=O)CCS(=O)(=O)c2cccc3nsnc23)c(C)c1 | -10%
CC1(C(=O)O)CCN(C(=O)c2ccc(C(F)(F)F)cc2)CC1 | 9%
Cc1ccc(Cn2cc(-c3ccncc3)cc2C(=O)N2CCN(C)CC2)cc1 | 6.3µM*
COCCN1CCCCCC(O)c2cc(C(=O)NCc3cc(F)cc(F)c3)ccc21 (centres undefined) | 13µM*
O=C(CC1CCN(C(=O)c2ccccc2F)C1)NC1CC1 (centres undefined) | 2%
C=CCNC(=O)c1coc(COc2ccc3c(c2)C(c2ccc(C)cc2)N(C(=O)C2CC2)CC3)n1 (centres undefined) | -14%
NC(=O)C1CCCN(CCNc2cc(-c3ccccc3)nc3ccnn23)C1 (centres undefined) | -8%
COc1cccc(CNC(=O)[C@@H]2C[C@@H](O)CN2C2CCN(C(=O)Cc3ccc(Cl)cc3)CC2)c1 | 13µM*
CC(C)c1ccc(CC(=O)N2CCCc3ncc(C(=O)NCc4cccc(F)c4)cc32)cc1 | i
Cc1nn(-c2ccc(C(F)(F)F)cc2)c(C)c1[C@@H]1C=C[C@@H](NC(=O)NC(C)C)C1 | i
COC(=O)[C@@H]1Cc2c([nH]c3ccccc23)[C@H]2C[C@H](NCCNC(C)=O)C[C@@H](c3ccc(C(F)(F)F)cc3)N21 | -1%
COCCN1CC(CO)C2(CCN(Cc3ccc(F)c(F)c3)CC2)C1 (centres undefined) | -20%
CN(C)C(=O)N1CCC(c2nc(C3CCOC3)n[nH]2)CC1 (centres undefined) | -4%
CCn1c(CN2CCOCC2)nc2cc(NC(=O)c3cc(OC)c(OC)c(OC)c3)ccc21 | -16%
CCNC(=O)[C@@H]1C[C@H](NC(=O)Cc2ccccc2F)CN1C1CCOCC1 | 2%
Cc1ccc(Cl)cc1-n1ncc2c(N3CCCCCC3)ncnc21 | 17%
NCc1ccccc1-c1cc(F)cc(F)c1 | 13µM*
Cc1ccc(CNC(=O)N2CCCCCNC(=O)[C@@H]3CCCC[C@@H]32)cc1 | -17%
COc1cc2nc(SCC(=O)Nc3cccc(C)c3)n3nc(-c4ccccc4)nc3c2cc1OC | 3%
O=C(Nc1ccccc1)N1CC(Oc2cccc(-c3nc(-c4ccccc4)no3)c2)C1 | 22%[5.79 µM]
Cc1nc2c(c(-c3ccc(O)cc3)n1)CN(Cc1ccccc1)CCC2 | 4.5µM*
Cc1ccccc1NC(=O)CN1C(=O)C(c2ccccc2)=NC12CCCCC2 | i
SMILES | Pf Dd2 growth
O=C(C1CCOCC1)N1CCN(C(=O)N2CC3CC(C2)[C@H]2CCCC(=O)N2C3)CC1 (some centres undefined) | i
Cn1cnc(C(=O)N2CCCN(S(C)(=O)=O)c3ccccc32)c1 | 23%
COCCNc1nc(-c2c(C)noc2C)cc2cc(C(C)C)oc12 | -8%[44.1 µM]
COc1cc(C(=O)Nc2nc3c(s2)C[C@]2(C)CC[C@@H]4[C@H](OC(=O)[C@H]4C)[C@H]2[C@@H]3C)cc(OC)c1OC | -25%
OCCC1CN(CCOc2ccc(F)cc2)CCN1CC1CCCCC1 (centres undefined) | 8.9µM*
C[C@@H]1C(=O)O[C@H]2[C@H]1CC[C@@]1(C)Cc3sc(NS(=O)(=O)c4ccc(F)c(Cl)c4)nc3[C@@H](C)[C@H]21 | -13%
CCc1ccc(S(=O)(=O)c2cn(C)c3cc(N4CCN(CC)CC4)c(F)cc3c2=O)cc1 | 260%[5.79 µM]
CCc1noc(C)c1C(=O)N1CCc2c(nc(-c3ccccn3)[nH]c2=O)C1 | -13%
COc1ccc([C@@H](NC(=O)Cc2csc(C(C)=O)c2)C2CC(O)C2)cn1 (some centres undefined) | -4%
COc1cccc(OC)c1-c1c(-c2ccccc2)ncn1CCCSC | 10µM*
O=C(NCc1ccccc1-n1ccnc1)C1CC(=O)N(Cc2cccnc2)C1 (centres undefined) | 8%
CCn1ncc(N2CCCC(CC(=O)N3CCCCCC3)C2)cc1=O (centres undefined) | -24%
CC(C)Cn1nc2n(c1=O)CCN(S(=O)(=O)c1ccc(C(C)(C)C)cc1)CC2 | 11µM*
